Measured values reported in paper PMC5540273 (PLoS ONE, 2017).

tested on: AAK1; details: concentration: 1 μM, replicates: in singlicate; n = 1
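Further: KINOMEscan kinase panel screen.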

Row | SMILES | %Inh
1 | COc1ccc(NC(=O)c2ccoc2)cc1-c1ccc(C(=O)NCC2CC2)cc1 [GW810437] | 0%
2 | CC(=O)Nc1cn2nc(Oc3cccc(NC(=O)c4cccc(C(F)(F)F)c4)c3)ccc2n1 | 0%
3 | Cc1ccc(C)c(NC(=O)Nc2ccc(C)c(-c3ccc(C(=O)Nc4ccncc4)cc3)c2)c1 [GSK1398473] | 11%
4 | CN(C)c1ncnc2nc[nH]c12 [SKF-31736] | 30%
5 | Cc1ccc(O)cc1Nc1ccnc2cc(-c3ccc(CN4CCCCC4)o3)ccc12 [GW557777] | 10%
6 | Cl.Cl.NCC(NC(=O)c1cc(-c2cccnc2)c(-c2ccnc3[nH]ccc23)s1)c1ccccc1 (centres unmarked) [GSK1323434] | 59%
7 | CC(C)NCC(Cc1ccccc1)NC(=O)c1cc(Br)c(-c2ccnc3[nH]ccc23)s1.Cl.Cl (centres unmarked) [GSK1383281] | 25%
8 | COc1cccc(NC(=O)NCCNc2ccnc(Nc3ccc(F)cc3)n2)c1 [GSK1379879] | 0%
9 | Cc1cc(-c2ccnc(Nc3cccc(C#N)c3)n2)cc(C)c1O [GSK1440913] | 79%
10 | Cc1ccc(O)cc1Nc1ccnc2ccc(C(C)(C)C)cc12 [GW856805] | 10%
11 | O=C(Nc1n[nH]c2nc(-c3ccccc3)ccc12)C1CC1 [SB-708999] | 100%
12 | Cl.Cl.NC(CNC(=O)c1cc(Br)c(-c2ccnc3[nH]ccc23)s1)c1ccccc1 (centres unmarked) [GSK1322949] | 82%
13 | Cn1cc(-c2cnc(N)c3c(-c4ccc5c(c4)CCN5C(=O)Cc4ccccc4)csc23)cn1 [GSK2593074] | 0%
14 | O=C1NC(=O)C(c2ccccc2Cl)=C1Nc1cccc(Cl)c1 [SB-342409] | 7%
15 | COc1ccc(C2=C(Nc3cccc(O)c3)C(=O)NC2=O)cc1 [SB-390766] | 20%
16 | CN(C)CCNS(=O)(=O)c1ccc(-c2ccnc3[nH]ccc23)cc1 [GSK977620] | 21%
17 | CC(C)c1nc(-c2cccc(NS(=O)(=O)c3c(F)cccc3F)c2)c(-c2ccnc(Nc3ccc(N4CCOCC4)nc3)n2)s1.Cl [GSK1723980] | 7%
18 | CCn1cnc2c(NCc3ccccc3)ncnc21 [SKF-96418] | 0%
19 | COC(=O)Nc1nc2cc(Oc3ccc(NC(=O)Nc4cccc(SC)c4)cc3)ccc2[nH]1.Cl [GW697999] | 0%

Row | SMILES | %Inh
20 | O=C(Nc1n[nH]c2nc(-c3cccc(O)c3)ccc12)C1CC1 [SB-711805] | 33%
21 | CN(c1ccc(F)c(NC(=O)c2cccc(OC(C)(C)C#N)c2Cl)c1)c1ccc2nc(NC(=O)C3CC3)sc2n1 | 2%
22 | Cc1nn2c(=O)cc(N3CCO[C@H](C)C3)nc2n1Cc1cccc(Cl)c1Cl [GSK2373693] | 1%
23 | Cl.O=C(Nc1ccc(Oc2ccc3[nH]c(NC(=O)c4ccco4)nc3c2)cc1)Nc1cc(C(F)(F)F)ccc1F [GW683134] | 5%
24 | N#CC1(c2cccc(C(=O)Nc3cccc(Oc4ccc5nc(NC(=O)C6CC6)sc5n4)c3)c2)CC1 | 3%
25 | COC(=O)Nc1nc2ccc(Oc3ccc(CC(=O)Nc4cc(C(F)(F)F)ccc4F)cc3)cc2[nH]1 [GW680903] | 4%
26 | O=C(Nc1n[nH]c2nc(-c3ccccc3O)ccc12)C1CC1 [SB-711880] | 17%
27 | CNc1nccc(-c2ccc3c(N)n[nH]c3c2)n1 [GSK2206003] | 74%
28 | O=C(Nc1n[nH]c2cc(-c3cccs3)ccc12)C1CC1 [SB-731284] | 73%
29 | CC(C)(C)c1ccc(C(=O)Nc2cn3cc(-n4ccnc4)ccc3n2)cc1 | 12%
30 | Cc1ccc(Nc2ccnc(Nc3ccc(C)c(F)c3)n2)cc1O.Cl [GW582868] | 0%
31 | Fc1cc(Cl)ccc1Nc1ccnc2cc(-c3ccc(CN4CCOCC4)o3)ccc12 [GW560109] | 0%
32 | Nc1cccc(-c2ccc3c(N)n[nH]c3c2)c1 [GSK2193613] | 55%
33 | Nc1ncnc2scc(-c3ccc(NC(=O)Cc4cc(F)ccc4F)cc3)c12.O=C(O)C(F)(F)F [SB-731254-M] | 10%
34 | COc1cccc(-c2nc(-c3ccccc3)[nH]c2-c2ccncc2)c1 [SB-610250] | 2%
35 | Cc1cccc(Nc2nc(NCCN)ncc2C(N)=O)c1 [GSK1292139] | 78%
36 | CN1CCN(Cc2ccc(NC(=O)Nc3ccc(N(C)c4ccnc(Nc5ccc(CS(C)(=O)=O)cc5)n4)cc3)cc2)CC1.Cl [GW827654] | 62%
37 | CN(c1ccc(NC(=O)Nc2cccc(Cl)c2)cc1)c1ccnc(N)n1.Cl [GW830707] | 0%

tested on: ABL1-nonphosphorylated; details: concentration: 1 μM, replicates: in singlicate; n = 1

Row | SMILES | %Inh
38 | COc1ccc(NC(=O)c2ccoc2)cc1-c1ccc(C(=O)NCC2CC2)cc1 [GW810437] | 24%
39 | CC(=O)Nc1cn2nc(Oc3cccc(NC(=O)c4cccc(C(F)(F)F)c4)c3)ccc2n1 | 100%
40 | Cc1ccc(C)c(NC(=O)Nc2ccc(C)c(-c3ccc(C(=O)Nc4ccncc4)cc3)c2)c1 [GSK1398473] | 0%
41 | CN(C)c1ncnc2nc[nH]c12 [SKF-31736] | 38%
42 | Cc1ccc(O)cc1Nc1ccnc2cc(-c3ccc(CN4CCCCC4)o3)ccc12 [GW557777] | 100%
43 | Cl.Cl.NCC(NC(=O)c1cc(-c2cccnc2)c(-c2ccnc3[nH]ccc23)s1)c1ccccc1 (centres unmarked) [GSK1323434] | 54%
44 | CC(C)NCC(Cc1ccccc1)NC(=O)c1cc(Br)c(-c2ccnc3[nH]ccc23)s1.Cl.Cl (centres unmarked) [GSK1383281] | 0%
45 | COc1cccc(NC(=O)NCCNc2ccnc(Nc3ccc(F)cc3)n2)c1 [GSK1379879] | 0%
46 | Cc1cc(-c2ccnc(Nc3cccc(C#N)c3)n2)cc(C)c1O [GSK1440913] | 25%
47 | Cc1ccc(O)cc1Nc1ccnc2ccc(C(C)(C)C)cc12 [GW856805] | 98.1%
48 | O=C(Nc1n[nH]c2nc(-c3ccccc3)ccc12)C1CC1 [SB-708999] | 62%
49 | Cl.Cl.NC(CNC(=O)c1cc(Br)c(-c2ccnc3[nH]ccc23)s1)c1ccccc1 (centres unmarked) [GSK1322949] | 21%
50 | Cn1cc(-c2cnc(N)c3c(-c4ccc5c(c4)CCN5C(=O)Cc4ccccc4)csc23)cn1 [GSK2593074] | 99.7%
51 | O=C1NC(=O)C(c2ccccc2Cl)=C1Nc1cccc(Cl)c1 [SB-342409] | 0%
52 | COc1ccc(C2=C(Nc3cccc(O)c3)C(=O)NC2=O)cc1 [SB-390766] | 0%
53 | CN(C)CCNS(=O)(=O)c1ccc(-c2ccnc3[nH]ccc23)cc1 [GSK977620] | 0%
54 | CC(C)c1nc(-c2cccc(NS(=O)(=O)c3c(F)cccc3F)c2)c(-c2ccnc(Nc3ccc(N4CCOCC4)nc3)n2)s1.Cl [GSK1723980] | 99.7%
55 | CCn1cnc2c(NCc3ccccc3)ncnc21 [SKF-96418] | 21%
56 | COC(=O)Nc1nc2cc(Oc3ccc(NC(=O)Nc4cccc(SC)c4)cc3)ccc2[nH]1.Cl [GW697999] | 91.4%

Row | SMILES | %Inh
57 | O=C(Nc1n[nH]c2nc(-c3cccc(O)c3)ccc12)C1CC1 [SB-711805] | 94.2%
58 | CN(c1ccc(F)c(NC(=O)c2cccc(OC(C)(C)C#N)c2Cl)c1)c1ccc2nc(NC(=O)C3CC3)sc2n1 | 99%
59 | Cc1nn2c(=O)cc(N3CCO[C@H](C)C3)nc2n1Cc1cccc(Cl)c1Cl [GSK2373693] | 0%
60 | Cl.O=C(Nc1ccc(Oc2ccc3[nH]c(NC(=O)c4ccco4)nc3c2)cc1)Nc1cc(C(F)(F)F)ccc1F [GW683134] | 96.1%
61 | N#CC1(c2cccc(C(=O)Nc3cccc(Oc4ccc5nc(NC(=O)C6CC6)sc5n4)c3)c2)CC1 | 100%
62 | COC(=O)Nc1nc2ccc(Oc3ccc(CC(=O)Nc4cc(C(F)(F)F)ccc4F)cc3)cc2[nH]1 [GW680903] | 35%
63 | O=C(Nc1n[nH]c2nc(-c3ccccc3O)ccc12)C1CC1 [SB-711880] | 68%
64 | CNc1nccc(-c2ccc3c(N)n[nH]c3c2)n1 [GSK2206003] | 7%
65 | O=C(Nc1n[nH]c2cc(-c3cccs3)ccc12)C1CC1 [SB-731284] | 81%
66 | CC(C)(C)c1ccc(C(=O)Nc2cn3cc(-n4ccnc4)ccc3n2)cc1 | 44%
67 | Cc1ccc(Nc2ccnc(Nc3ccc(C)c(F)c3)n2)cc1O.Cl [GW582868] | 3%
68 | Fc1cc(Cl)ccc1Nc1ccnc2cc(-c3ccc(CN4CCOCC4)o3)ccc12 [GW560109] | 99.5%
69 | Nc1cccc(-c2ccc3c(N)n[nH]c3c2)c1 [GSK2193613] | 34%
70 | Nc1ncnc2scc(-c3ccc(NC(=O)Cc4cc(F)ccc4F)cc3)c12.O=C(O)C(F)(F)F [SB-731254-M] | 80%
71 | COc1cccc(-c2nc(-c3ccccc3)[nH]c2-c2ccncc2)c1 [SB-610250] | 0%
72 | Cc1cccc(Nc2nc(NCCN)ncc2C(N)=O)c1 [GSK1292139] | 5%
73 | CN1CCN(Cc2ccc(NC(=O)Nc3ccc(N(C)c4ccnc(Nc5ccc(CS(C)(=O)=O)cc5)n4)cc3)cc2)CC1.Cl [GW827654] | 100%
74 | CN(c1ccc(NC(=O)Nc2cccc(Cl)c2)cc1)c1ccnc(N)n1.Cl [GW830707] | 0%
